Values joined by “and” are separate entries in the source; they are usually repeats but may differ in a detail not shown here. Equal values may be shown once. Compounds without any hit were thinned out: in the full panel of roughly 79,000, 15% have a hit. Active and inactive are the calls of the source. Cut-off read from the data, not from the text of the source: active = growth inhibition above about 70%; inactive = the rest.
Assays:
[1] = NCI Yeast Anticancer Drug Screen. Data for the rad50 strain (AID 155);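 note: 0% = growth of vehicle-only cultures of the same strain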; conditions: S. cerevisiae rad50 strain growth inhibition, hits give high values; at 50.0 µM unless noted
Method in brief: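 A DNA repair-deficient yeast mutant serves as the test organism; compound-induced growth inhibition is calculated against vehicle-treated cells.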

[2] = NCI Yeast Anticancer Drug Screen. Data for the mec2-1 strain (AID 157); conditions: S. cerevisiae mec2-1 strain, hits give high values; at 50.0 µM unless noted
Method in brief: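 Using mec2-1 yeast: add compound, measure growth, express inhibition versus vehicle-treated cultures.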

[3] = NCI Yeast Anticancer Drug Screen. Data for the sgs1 mgt1 strain (AID 161);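 note: 0% = growth of cultures given vehicle only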; conditions: S. cerevisiae sgs1 mgt1 strain, hits give high values; at 50.0 µM unless noted
Method in brief: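 Compounds are added to genetically altered yeast, and growth is compared with cultures given vehicle alone to give percent inhibition.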

[4] = NCI Yeast Anticancer Drug Screen. Data for the cln2 rad14 strain (AID 165);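 note: 0% = growth equal to vehicle treated cultures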; conditions: S. cerevisiae cln2 rad14 strain, hits give high values; at 50.0 µM unless noted
Method in brief: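 Yeast strain cln2 rad14, bearing defects in cell cycle control and DNA repair, serves as the test system; values reflect growth inhibition compared with vehicle.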

[5] = NCI Yeast Anticancer Drug Screen. Data for the bub3 strain (AID 167); conditions: S. cerevisiae bub3 mutant strain, hits give high values; at 50.0 µM unless noted
Method in brief: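 Inhibition values come from growth of compound-treated mutant yeast normalised to vehicle-treated controls.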

[6] = NCI Yeast Anticancer Drug Screen. Data for the mlh1 rad18 strain (AID 175); conditions: S. cerevisiae mlh1 rad18 strain growth inhibition, hits give high values; at 50.0 µM unless noted
Method in brief: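 Steps: expose repair-defective yeast to compound; measure growth; express inhibition against vehicle-treated controls.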

Measured: growth inhibition

Cc1ccc2c(c1)P(=O)(O)c1cc(C)ccc1S2
inactive: [1] -12.4% | [2] -16.6% | [3] 14.4% | [4] 22.4% | [5] -4.05% | [6] 19.7%

CC1(C)Oc2ccccc2OC1O (stereo unspecified)
inactive: [1] 1.5% | [2] 0.85% | [3] -1.75% | [4] -14.7% | [5] -10.2% | [6] 3%

O=C(COc1ccc(Cl)cc1)N1CCN(C(=O)COc2ccc(Cl)cc2)c2ccccc21
inactive: [1] 11.7% | [2] 3.05% | [3] 23.9% | [4] 11.1% | [5] 11.6% | [6] -1.05%

CN(C)C(=S)/N=c1\ssc(=S)n1Cc1cccnc1
inactive: [1] -20.6% | [2] -14.4% | [3] 5.5% | [4] 22.9% | [5] -13.7% | [6] -62.8%

CC1(C)CC(=O)C(/C=N/C(=S)Nc2ccc(S(N)(=O)=O)cc2)=C(O)C1
inactive: [1] -41.5% | [2] -68.5% | [3] -23.8% | [4] -8.55% | [5] -16.6% | [6] -30.4%

COc1ccc2cc(N3CCCC3)ccc2c1
inactive: [1] 7.8% | [2] -7.35% | [3] 6.15% | [4] -14.8% | [5] -7.55% | [6] -37.8%

COc1ccc2oc(-c3cc4cc(OC)ccc4o3)cc2c1
inactive: [1] -10.7% | [2] -5.7% | [3] -12.8% | [4] -17.9% | [5] -61.2% | [6] -0.55%

C=C(C)[C@H]1CC(=O)[C@@]2(C)C[C@H]3O[C@]3(C)CC/C=C(\C)CC[C@H]12
inactive: [1] 20.2% | [2] 14.4% | [3] 33.2% | [4] 15.1% | [5] 31.1% | [6] 51.5%

CC(=O)N1C(=O)CC23c4cccc([N+](=O)[O-])c4C(=O)N2CCCN13 (stereo unspecified)
inactive: [1] 8.8% | [2] 0.35% | [3] 0.9% | [4] 10.6% | [5] -21.8% | [6] 17.4%

CCOCc1cccc2ccccc12
inactive: [1] -13.6% | [2] -33.9% | [3] -14.9% | [4] 9% | [5] -6.55% | [6] -23.9%

CCO/C(C)=N\OC(=O)C(F)(F)F
inactive: [1] -0.1% | [2] -15.3% | [3] 6.55% | [4] -15.6% | [5] 1.35% | [6] -8.4%

Cc1ccc(C2SC(N)=Nc3c2c(C)nn3C(=O)c2ccc(Cl)cc2)cc1 (stereo unspecified)
inactive: [1] -36.1% | [2] -42% | [3] -16.4% | [4] -33.5% | [5] -27.6% | [6] -24.9%

BrC(Br)(Br)Br
inactive: [2] 12.6% | [3] 31.8% | [4] -19.6% | [5] 27.4% | [6] 57.2%
active: [1] 74%

O=C1C(=O)c2ccccc2C(O)=C1CN1CCOCC1
inactive: [1] 31.6% | [2] 32.1% | [3] 14.4% | [4] 4.65% | [5] 28% | [6] 8.85%

Nc1cncnc1N
inactive: [1] 35.7% | [2] 7.25% | [3] 31.9% | [4] 16.2% | [5] -18.6% | [6] 26.5%

c1ccc(-n2ncnn2)cc1
inactive: [1] -6.5% | [2] -11.3% | [3] -8.55% | [4] -41.1% | [5] 24.4% | [6] -1.75%

COC(=O)/C=C/c1cccnc1
inactive: [1] -16.4% | [2] -28.6% | [3] -36.1% | [4] -22.7% | [5] -10.3% | [6] -12.3%

O=c1n(-c2ccccc2)c(=O)n2n1C1C3C4C5C3C2C5(F)C41 (stereo unspecified)
inactive: [1] -7.3% | [2] 8.45% | [3] 5.95% | [4] 13.7% | [5] 6.75% | [6] 12.3%

CNc1cc(C(C)C)ccc1C
inactive: [1] 4.1% | [2] 8.75% | [3] 10.7% | [4] 0.85% | [5] 17.1% | [6] 3.25%

COc1ccc(C2(OC)Oc3cc(OC)ccc3-c3nc4ccccc4nc32)cc1 (stereo unspecified)
inactive: [1] 23.4% | [2] 1.25% | [3] -4.15% | [4] 11.6% | [5] 4.3% | [6] 0.4%

CC/C(CC(=O)CCC(=O)Nc1c(C)cccc1C)=N\NC(=O)NN
inactive: [1] -19.4% | [2] -22% | [3] -4.15% | [4] 24.6% | [5] 3% | [6] -8.5%

CC(CC(O)C(=O)O)CC(C)(C)C (stereo unspecified)
inactive: [1] -5.95% | [2] 8.7% | [3] -7.15% | [4] -7.3% | [5] 22.3% | [6] 2.6%

C/C(=N\NC(=S)Nc1nccs1)c1ccccn1
active: [1] 96.7% | [2] 97.8% | [3] 97.6% | [4] 90.5% | [5] 96% | [6] 98.4%

[O-][N+](CCO)(CCO)c1ncnc2nc[nH]c12
inactive: [1] -2.35% | [2] -12.7% | [3] -0.45% | [4] -8.9% | [5] -63.7% | [6] 18.4%

CC1OC(n2cnc3c(NC(=O)c4ccccc4)ncnc32)C(O)C2OC12 (stereo unspecified)
inactive: [1] -1.15% | [2] -3.05% | [3] 8.75% | [4] 13.4% | [5] 2.95% | [6] 14.8%

CC1=CCC(C(C)C)C2CC(C)(O)CCC12 (stereo unspecified)
inactive: [1] -3.1% | [2] -1.8% | [3] 7.15% | [4] -24.9% | [5] -4.35% | [6] 0.95%

COc1cc2c(cc1OC)C(c1c(-c3c(Cl)cccc3Cl)noc1C)=NCC2
inactive: [1] -3.8% | [2] -14.9% | [3] -11.8% | [4] 19.8% | [5] 3.2% | [6] -4.25%

COC1=CC(=O)CC(C)C12Oc1c(Cl)c(OC)cc(OC)c1C2=O (stereo unspecified)
inactive: [1] 2% | [2] -14.5% | [3] 20% | [4] 13.4% | [5] 67.1% | [6] 17.9%

O=C(Nc1ccc(Br)c2ccccc12)c1ccc2ccccc2c1O
inactive: [1] -0.05% | [2] -2.1% | [3] -26.1% | [4] -11.2% | [5] -37.5% | [6] -78.8%

O=C(O)CC(O)(CC(=O)O)C(=O)O
inactive: [1] 25% | [2] 17.9% | [3] -19.6% | [4] 3.65% | [5] -0.25% | [6] 9.25%

Cc1nn(C)c(N)c1C#N
inactive: [1] -15.9% and 8% | [2] -11.7% and 5.95% | [3] -24.6% and 3.6% | [4] 0.3% and 26.9% | [5] -8.45% and -6.5% | [6] -18.2% and -7.45%

CN(CCNC(=O)C1CCCCC1C(=O)O)c1ccccc1 (stereo unspecified)
inactive: [1] 5% | [2] 22.3% | [3] 1% | [4] 0.15% | [5] 13.6% | [6] -10.2%

O=C(O)c1ccccc1-c1ccccc1
inactive: [1] -19.2% | [2] -36.1% | [3] -12.4% | [4] 4.3% | [5] -15.3% | [6] -1.9%

CCOC(=O)C1CC2OC2CC1C(=O)OCC (stereo unspecified)
inactive: [1] 0.55% | [2] -36.9% | [3] -15.2% | [4] 12.4% | [5] -1.9% | [6] -33.2%

COc1ccc(/C=C2\CN(CCCC(=O)O)C(=O)C2=O)cc1
inactive: [1] 3.6% | [2] -7.5% | [3] 0% | [4] -6.45% | [5] 4.1% | [6] -16.7%

COc1cc(N=Nc2c(N)nc(N)[nH]c2=O)c(OC)cc1Cl
inactive: [1] -8.45% | [2] 3.65% | [3] -8% | [4] 5.05% | [5] 1.35% | [6] 3%

CCOC(=O)CC(c1ccccc1)C(C)(C(=O)OCC)C(=O)OCC (stereo unspecified)
inactive: [1] -18.3% | [2] -10.8% | [3] 14.8% | [4] 35.9% | [5] 14.2% | [6] -9.3%

COC(=O)CN(CC(=O)NCCCBr)C1CCCCC1N(CC(=O)OC)CC(=O)OC (stereo unspecified)
inactive: [1] -23.9% | [2] -17.1% | [3] 10.2% | [4] -23% | [5] -26.9% | [6] -22.7%

O=C(Nc1ccccc1)C12CCC(CC1Br)C2 (stereo unspecified)
inactive: [1] 4.95% | [2] -9.25% | [3] -9.7% | [4] 7.6% | [5] 1.75% | [6] 14.2%

Cc1ccc(S(=O)(=O)CCC#N)cc1
inactive: [1] 0.25% | [2] 8.2% | [3] -5.65% | [4] -9.35% | [5] -8.2% | [6] -11.7%

C=C1CC(COc2ccc3c(C)c(Cl)c(=O)oc3c2)(c2ccccc2)OC1=O (stereo unspecified)
inactive: [1] 19% | [2] 20.4% | [3] 40% | [4] 37.5% | [5] 18.8% | [6] 37.6%
